Results: PubChem BioAssay (EPA / NIEHS)
Results filed as inconclusive are left out. Active and inactive are the calls of the source. Rule for the calls, unless noted: active = hit-call score of the fitted dose curve at least 0.9, where 1 is the maximum; inactive = score below 0.9.

What was measured:
[1] = ATG_TCF_b_cat_CIS: Attagene CIS-FACTORIAL HepG2 Assay for human T-Cell-Factor with beta-catenin (TCF/b-cat) (AID 2282965); conditions: HepG2 TCF/beta-catenin cis-reporter transcription, actives raise or lower the signal
Method in brief: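 Endogenous TCF/LEF activity read as reporter transcript level via RT-PCR and capillary electrophoresis fluorescence in transfected HepG2, 24 h exposure; gain or loss of signal fitted against DMSO controls.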

[2] = ATG_TAL_CIS: Attagene CIS-FACTORIAL HepG2 Assay for human TAL Basal Promoter (AID 2282966); conditions: HepG2 Attagene cis-factorial TAL promoter reporter; actives raise or lower the signal;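 note: background control endpoint measuring basal TAL promoter reporter mRNA not a specific factor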
Method in brief: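 In this cell-based multiplex, HepG2 liver cells bearing cis-promoter reporter constructs are dosed for 24 hours. Total RNA is reverse-transcribed and amplified, labelled fragments are sized by capillary electrophoresis, and signal changes are fitted bidirectionally versus DMSO.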

[3] = ATG_TGFb_CIS: Attagene CIS-FACTORIAL HepG2 Assay for human Transforming Growth Factor (TGF) (AID 2282967); conditions: HepG2 Attagene CIS TGFb reporter, mRNA transcription; actives raise or lower the signal
Method in brief: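 Multiplexed cis-reporter HepG2 system, 24 h treatment; mRNA induction read by fluorescence after RT-PCR and CE; DMSO negative control, bidirectional curve fitting.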

[4] = ATG_VDRE_CIS: Attagene CIS-FACTORIAL HepG2 Assay for human Vitamin D Receptor Element (VDRE) (AID 2282968); conditions: HepG2 VDRE cis-reporter transcription, actives raise or lower the signal
Method in brief: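 In transiently transfected HepG2 liver cells, gain or loss of reporter mRNA after 24 h exposure is scored relative to DMSO, using fluorescence detection by capillary electrophoresis of RT-PCR products.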

[5] = molecular target: Nuclear receptor subfamily 1 group I member 3 (Homo sapiens) (UniProt Q14994); experiment: ATG_CAR_TRANS: Attagene TRANS-FACTORIAL HepG2 Assay for human Constitutive Androstane Receptor (CAR) (AID 2282969; active = hit-call score of the fitted dose curve at least 0.9, where 1 is the maximum;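 note: activators raise reporter mRNA above DMSO so AC50 marks induction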); conditions: HepG2 Attagene TRANS-FACTORIAL CAR reporter
Chain of Nuclear receptor subfamily 1 group I member 3 (Homo sapiens) (Q14994 whole entry, looked up, the tested form may be a part): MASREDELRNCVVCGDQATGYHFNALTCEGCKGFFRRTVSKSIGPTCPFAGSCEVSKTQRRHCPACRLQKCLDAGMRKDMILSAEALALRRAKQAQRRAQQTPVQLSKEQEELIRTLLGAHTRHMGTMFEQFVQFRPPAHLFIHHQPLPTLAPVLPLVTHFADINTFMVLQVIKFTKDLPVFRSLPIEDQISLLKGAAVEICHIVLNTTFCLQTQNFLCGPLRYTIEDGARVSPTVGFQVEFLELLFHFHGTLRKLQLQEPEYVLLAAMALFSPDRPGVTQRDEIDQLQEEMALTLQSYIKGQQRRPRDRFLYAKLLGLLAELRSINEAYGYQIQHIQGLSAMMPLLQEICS
Method in brief: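 Readout is reporter mRNA induction, quantified by fluorescent primer extension and capillary electrophoresis after RT-PCR. Cells were HepG2 transiently carrying chimeric NR-Gal4 constructs with GAL4-UAS reporters, treated for 24 h; activity scored upward from DMSO.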

[6] = molecular target: X-box-binding protein 1 (Homo sapiens) (UniProt P17861); experiment: ATG_Xbp1_CIS: Attagene CIS-FACTORIAL HepG2 Assay for human X-box Binding Protein 1 (XBP1) (AID 2282972); conditions: HepG2 XBP1 cis-element reporter, Attagene multiplex; actives raise or lower the signal
Chain of X-box-binding protein 1 (Homo sapiens) (P17861 whole entry, looked up): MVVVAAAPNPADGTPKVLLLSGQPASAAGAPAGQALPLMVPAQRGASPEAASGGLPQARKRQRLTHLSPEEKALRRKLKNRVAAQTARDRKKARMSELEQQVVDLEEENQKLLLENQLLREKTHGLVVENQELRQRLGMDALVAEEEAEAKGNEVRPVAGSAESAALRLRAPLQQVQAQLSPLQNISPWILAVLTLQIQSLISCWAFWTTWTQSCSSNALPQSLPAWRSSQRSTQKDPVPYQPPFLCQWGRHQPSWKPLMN
Method in brief: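 HepG2 cells transiently transfected with multiple cis-element reporter units report endogenous TF activity; 24 h exposure, then reporter mRNA measured by RT-PCR, 6-FAM labelling, HpaI digestion and capillary electrophoresis. Bidirectional fitting versus DMSO.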

[7] = ATG_M_19_TRANS: Attagene TRANS-FACTORIAL HepG2 Assay for M19 Transcription Factor (Internal Marker) (AID 2282974; active = hit-call score of the fitted dose curve at least 0.9, where 1 is the maximum); conditions: HepG2 Attagene TRANS-FACTORIAL M19 internal marker reporter
Method in brief: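 Background-control readout: after 24 h chemical exposure of transfected HepG2 carrying GAL4-driven reporter units, RNA was reverse-transcribed, amplified, fluorescently labeled and sized by capillary electrophoresis; gain-of-signal fit against DMSO.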

[8] = molecular target: Estrogen receptor (Homo sapiens) (UniProt P03372); experiment: ATG_ERa_TRANS: Attagene TRANS-FACTORIAL HepG2 Assay for human Estrogen Receptor alpha (ERa) (AID 2282970; active = hit-call score of the fitted dose curve at least 0.9, where 1 is the maximum); conditions: HepG2 Attagene TRANS ERa GAL4 reporter, mRNA
Chain of Estrogen receptor (Homo sapiens) (P03372 whole entry, looked up, the tested form may be a part): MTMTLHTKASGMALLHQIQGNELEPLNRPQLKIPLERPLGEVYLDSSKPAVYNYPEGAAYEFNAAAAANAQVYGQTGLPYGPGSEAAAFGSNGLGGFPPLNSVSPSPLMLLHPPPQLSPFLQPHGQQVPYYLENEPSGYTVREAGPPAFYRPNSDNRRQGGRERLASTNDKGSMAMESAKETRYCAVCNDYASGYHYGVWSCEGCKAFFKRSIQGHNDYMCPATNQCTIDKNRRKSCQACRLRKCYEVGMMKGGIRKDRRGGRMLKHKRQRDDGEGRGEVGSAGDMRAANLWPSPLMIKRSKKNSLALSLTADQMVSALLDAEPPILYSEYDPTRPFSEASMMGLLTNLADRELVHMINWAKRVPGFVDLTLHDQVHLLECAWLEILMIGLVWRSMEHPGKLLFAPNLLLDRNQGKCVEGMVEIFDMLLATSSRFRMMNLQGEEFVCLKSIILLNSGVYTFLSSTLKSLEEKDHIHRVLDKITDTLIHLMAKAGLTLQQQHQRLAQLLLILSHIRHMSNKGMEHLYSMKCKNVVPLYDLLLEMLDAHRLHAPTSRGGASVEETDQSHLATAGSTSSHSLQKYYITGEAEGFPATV
Method in brief: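 After 24 h of compound treatment, RNA from HepG2 cells bearing transfected GAL4-UAS reporter constructs is converted to cDNA, amplified and fluorescently labelled. Capillary electrophoresis resolves the ERa-linked reporter; DMSO serves as negative control.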

[9] = ATG_GAL4_TRANS: Attagene TRANS-FACTORIAL HepG2 Assay for GAL4 (Internal Marker) (AID 2282976; active = hit-call score of the fitted dose curve at least 0.9, where 1 is the maximum); conditions: HepG2 Attagene TRANS GAL4 internal marker reporter
Method in brief: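 RT-PCR/capillary electrophoresis readout of reporter mRNA. HepG2, transient MRTU transfection (GAL4-UAS reporters), 24 h compound exposure. Background-control endpoint, positive direction vs DMSO baseline.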

[10] = molecular target: Steroid hormone receptor ERR1 (Homo sapiens) (UniProt P11474); experiment: ATG_ERRa_TRANS: Attagene TRANS-FACTORIAL HepG2 Assay for human Estrogen-Related Receptor alpha (ERRa) (AID 2282971; active = hit-call score of the fitted dose curve at least 0.9, where 1 is the maximum); conditions: HepG2 Attagene TRANS reporter, ERRa transactivation
Chain of Steroid hormone receptor ERR1 (Homo sapiens) (P11474 whole entry, looked up, the tested form may be a part): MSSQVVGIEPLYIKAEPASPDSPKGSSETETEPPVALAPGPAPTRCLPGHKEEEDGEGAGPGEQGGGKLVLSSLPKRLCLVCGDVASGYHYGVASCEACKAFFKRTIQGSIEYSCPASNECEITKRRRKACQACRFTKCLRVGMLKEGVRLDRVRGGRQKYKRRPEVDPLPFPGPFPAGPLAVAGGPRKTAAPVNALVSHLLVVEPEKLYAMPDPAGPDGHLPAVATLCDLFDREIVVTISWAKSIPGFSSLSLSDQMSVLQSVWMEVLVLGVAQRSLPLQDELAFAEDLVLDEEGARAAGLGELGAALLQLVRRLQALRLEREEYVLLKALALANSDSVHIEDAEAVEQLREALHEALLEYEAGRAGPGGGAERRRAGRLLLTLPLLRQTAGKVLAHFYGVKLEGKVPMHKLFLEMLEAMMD
Method in brief: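 Transfected HepG2, 24 h dosing, ERRa-Gal4 chimera driving GAL4-UAS reporter. Readout: reporter mRNA via RT-PCR plus capillary electrophoresis (fluorescence). Positive direction vs DMSO control.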

SMILES | outcome [1] | outcome [2] | outcome [3] | outcome [4] | outcome [5] | outcome [6] | outcome [7] | outcome [8] | outcome [9] | AC50 [4] | outcome [10] | AC50 [3] | AC50 [1] | AC50 [8]
O=Cc1ccccc1O | inactive | inactive | inactive | inactive | inactive | inactive | inactive |  |  |  |  |  |  | 
C=CC(C)CCCC(C)(C)O (stereo not drawn) | inactive | inactive | inactive | inactive | inactive | inactive |  |  |  |  |  |  |  | 
N#CCCNCCC#N | inactive | inactive | inactive | inactive | inactive | inactive |  | inactive | inactive |  |  |  |  | 
CCCCOCCOC(=O)c1ccccc1C(=O)OCCOCCCC | inactive | inactive | inactive |  | inactive | inactive | inactive | inactive |  | 11 µM (active) |  |  |  | 
CC(=O)CCC(=O)O | inactive | inactive | inactive | inactive | inactive | inactive | inactive |  |  |  |  |  |  | 
CC(C)CCCC(C)(C)O | inactive | inactive | inactive | inactive | inactive | inactive | inactive |  | inactive |  |  |  |  | 
CC(C)(C)c1ccc(S)cc1 | inactive | inactive | inactive | inactive | inactive | inactive |  | inactive | inactive |  |  |  |  | 
COc1ccc(OC)cc1 | inactive | inactive | inactive | inactive | inactive | inactive |  |  | inactive |  | inactive |  |  | 
CCOCC(C)O (stereo not drawn) | inactive | inactive | inactive | inactive |  | inactive | inactive | inactive |  |  | inactive |  |  | 
O=c1cc[nH]cc1 | inactive | inactive |  | inactive | inactive | inactive |  |  |  |  |  | 0.0823 µM (active) |  | 
CC(O)CNCC(C)O (stereo not drawn) | inactive | inactive | inactive | inactive | inactive | inactive |  |  | inactive |  |  |  |  | 
CCCCCCOc1ccc(O)cc1 |  | inactive | inactive |  |  | inactive | inactive |  |  | 33.4 µM (active) |  |  | 20.5 µM (active) | 2.85 µM (active)
CCCCCc1cccc(=O)o1 | inactive | inactive | inactive | inactive |  | inactive | inactive | inactive |  |  |  |  |  | 
CC(=O)CCc1ccc(O)cc1 | inactive | inactive | inactive | inactive |  | inactive | inactive | inactive |  |  |  |  |  | 
C=C(C)C(=O)OCCC(C)OC(=O)C(=C)C (stereo not drawn) | inactive | inactive | inactive | inactive |  | inactive | inactive | inactive |  |  | inactive |  |  | 
CN(C)c1ccc(C=O)cc1 | inactive | inactive | inactive | inactive |  | inactive |  | inactive | inactive |  | inactive |  |  | 

SMILES | outcome [1] | outcome [2] | outcome [3] | outcome [4] | outcome [5] | outcome [6] | outcome [7] | outcome [8] | outcome [9] | AC50 [4] | outcome [10] | AC50 [3] | AC50 [1] | AC50 [8]
CC1=CC[C@@H](C(C)(C)O)CC1 | inactive | inactive | inactive | inactive |  | inactive |  | inactive |  |  |  |  |  | 
CC(=O)Oc1c(C)c(C)c2c(c1C)CC[C@@](C)(CCC[C@H](C)CCC[C@H](C)CCCC(C)C)O2 | inactive | inactive | inactive | inactive |  | inactive | inactive | inactive |  |  | inactive |  |  | 
O=C(O)c1cccc(Cl)n1 | inactive | inactive | inactive | inactive |  | inactive | inactive | inactive |  |  |  |  |  | 
CN(C)C(=O)Nc1ccccc1 | inactive | inactive | inactive | inactive |  | inactive | inactive | inactive |  |  |  |  |  | 
COc1ccccc1O | inactive | inactive | inactive | inactive |  | inactive | inactive | inactive | inactive |  |  |  |  | 
CCCCCCCOC(C)=O | inactive | inactive | inactive | inactive |  | inactive |  |  |  |  |  |  |  | 17.6 µM (active)
CC(=N[Si](C)(C)C)O[Si](C)(C)C | inactive | inactive | inactive | inactive |  | inactive | inactive | inactive |  |  |  |  |  | 
c1coc(CNc2ncnc3nc[nH]c23)c1 | inactive | inactive | inactive | inactive |  | inactive |  | inactive |  |  |  |  |  | 
O=C(C=Cc1ccccc1)OCCCc1ccccc1 | inactive | inactive | inactive | inactive |  | inactive | inactive |  |  |  |  |  |  | 15.3 µM (active)
C1=COCCC1 | inactive | inactive | inactive | inactive |  | inactive | inactive | inactive |  |  |  |  |  | 
CCCC1CCC(=O)CC1 | inactive | inactive | inactive | inactive |  | inactive | inactive | inactive |  |  |  |  |  | 
C=C/C(C)=C/C/C=C(\C)CCC=C(C)C | inactive | inactive | inactive | inactive |  | inactive |  | inactive |  |  |  |  |  | 
CCC(C)C1CCCCC1=O (stereo not drawn) | inactive | inactive | inactive | inactive |  | inactive | inactive | inactive | inactive |  | inactive |  |  | 
FC(F)(F)c1ccc(Cl)c(Cl)c1 | inactive | inactive | inactive | inactive |  | inactive | inactive | inactive |  |  |  |  |  | 
CC(=O)C1=C(C)[C@@H]2C[C@@]3(C1)[C@H](C)CC[C@H]3C2(C)C |  | inactive | inactive |  |  | inactive | inactive |  |  | 161 µM (active) |  |  | 77.7 µM (active) | 2.65 µM (active)
